Measurements: PubChem BioAssay AID1159580 (chemical genetic matrix, 2015)
Out of some 5,500 compounds screened, about 2,000 (36%) were called active. About 18% were inconclusive and are not listed. Rule as the data show it: active = normalized growth mostly below about 0.91 (no sharp cut-off); inconclusive = no clear call, values can overlap the other calls; inactive = mostly above about 0.92. Some of the results follow.

Experiment: chemical genetic growth profiling, strain panel (AID 1159580);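 also: tested at 20 µM; growth read once vehicle control cultures reached saturation at 30 °C; 1 = growth at the plate median or of vehicle wells; lower values mean less growth of the strain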
Details: growth OD
[1] = S. cerevisiae deletion strains, locus YGR078C, strain PAC10, active compounds read low
[2] = S. cerevisiae deletion strains, locus YMR307W, strain GAS1, active compounds read low
[3] = S. cerevisiae deletion strains, locus YNL153C, strain GIM3, active compounds read low
[4] = S. cerevisiae deletion strains, locus YNL322C, strain KRE1, active compounds read low
[5] = S. cerevisiae deletion strains, locus YPL055C, strain LGE1, active compounds read low
[6] = S. cerevisiae deletion strains, locus YPL241C, strain CIN2, active compounds read low
[7] = S. cerevisiae deletion strains, locus YAL013W, strain DEP1, active compounds read low
[8] = S. cerevisiae deletion strains, locus YBR229C, strain ROT2, active compounds read low
[9] = S. cerevisiae deletion strains, locus YCL061C, strain MRC1, active compounds read low
[10] = S. cerevisiae deletion strains, locus YDL101C, strain DUN1, active compounds read low
[11] = S. cerevisiae deletion strains, locus YDR150W, strain NUM1, active compounds read low
[12] = S. cerevisiae deletion strains, locus YEL061C, strain CIN8, active compounds read low
[13] = S. cerevisiae deletion strains, locus YHR030C, strain SLT2, active compounds read low
[14] = S. cerevisiae deletion strains, locus YHR087W, strain rtc3, active compounds read low
[15] = S. cerevisiae deletion strains, locus YJR043C, strain POL32, active compounds read low
[16] = S. cerevisiae deletion strains, locus YJR075W, strain HOC1, active compounds read low
[17] = S. cerevisiae deletion strains, locus YKL190W, strain CNB1, active compounds read low
[18] = S. cerevisiae deletion strains, locus YLR039C, strain RIC1, active compounds read low
[19] = S. cerevisiae deletion strains, locus YLR058C, strain SHM2 (second series), active compounds read low
[20] = S. cerevisiae deletion strains, locus YLR085C, strain ARP6, active compounds read low
[21] = S. cerevisiae deletion strains, locus YLR262C, strain YPT6, active compounds read low
[22] = S. cerevisiae deletion strains, locus YML094W, strain GIM5, active compounds read low
[23] = S. cerevisiae deletion strains, locus YMR219W, strain ESC1, active compounds read low
[24] = S. cerevisiae deletion strains, locus YMR263W, strain SAP30, active compounds read low
[25] = S. cerevisiae deletion strains, locus YNL298W, strain CLA4 (second series), active compounds read low
[26] = S. cerevisiae deletion strains, locus YNR030W, strain Alg12, active compounds read low
[27] = S. cerevisiae deletion strains, locus YPR135W, strain CTF4, active compounds read low
[28] = S. cerevisiae deletion strains, locus YDL134C, strain PPH21, active compounds read low

Measured: normalized growth

OCc1cnc[nH]1
inactive: S. cerevisiae deletion strains, locus YAL040C, strain CLN3, active compounds read low 0.98 | S. cerevisiae deletion strains, locus YCL061C, strain MRC1 (second series), active compounds read low 1 | S. cerevisiae deletion strains, locus YDR363W, strain ESC2, active compounds read low 1.01 | S. cerevisiae deletion strains, locus YER002W, strain NOP16, active compounds read low 1.03 | [1] 1.01 | S. cerevisiae deletion strains, locus YGR229C, strain SMI1, active compounds read low 0.987 | [2] 1 | [3] 1.05 | S. cerevisiae deletion strains, locus YNL175C, strain NOP13, active compounds read low 1.02 | S. cerevisiae deletion strains, locus YNL197C, strain WHI3, active compounds read low 1.01 | S. cerevisiae deletion strains, locus YNL224C, strain SQS1, active compounds read low 1.01 | [4] 1 | S. cerevisiae deletion strains, locus YOR083W, strain WHI5 (second series), active compounds read low 0.989 | [5] 1.01 | [6] 1.01

N#Cc1ncc(C(F)(F)F)cc1Oc1ccc(Cl)cc1
active: [7] 0.921 | [8] 0.789 | [9] 0.898 | [10] 0.868 | [11] 0.799 | [12] 0.903 | [1] 0.708 | [14] 0.745 | [15] 0.911 | [16] 0.594 | [17] 0.842 | [18] 0.694 | [19] 0.829 | [20] 0.595 | [21] 0.658 | [23] 0.814 | [3] 0.892 | [25] 0.709 | [4] 0.849 | [26] 0.737 | [5] 0.751 | [6] 0.844 | S. cerevisiae strains, strain wild type, active compounds read low 0.851
inactive: [13] 0.843 | [22] 0.907 | [24] 0.913 | [2] 1.01 | [27] 0.889

N#Cc1c(F)cccc1Oc1ccc(F)cc1
inactive: [7] 0.999 | [8] 0.957 | [9] 1.01 | [10] 0.98 | [28] 0.986 | [11] 0.941 | [12] 0.966 | [1] 0.971 | [13] 0.848 | [14] 0.948 | [15] 0.999 | [16] 0.946 | [17] 0.972 | [18] 0.851 | [19] 0.979 | [20] 0.941 | [21] 0.907 | [22] 0.97 | [23] 0.971 | [24] 0.998 | [2] 0.891 | [3] 0.991 | [25] 0.928 | [4] 0.962 | [26] 0.986 | [5] 0.956 | [6] 0.978 | [27] 0.905

Cc1cccc(C(=O)O)c1O
inactive: [7] 1.01 | S. cerevisiae deletion strains, locus YBR021W, strain FUR4, active compounds read low 0.997 | [8] 1.02 | S. cerevisiae deletion strains, locus YCL029C, strain bik1, active compounds read low 1.02 | S. cerevisiae deletion strains, locus YDL035C, strain GPR1, active compounds read low 0.999 | S. cerevisiae deletion strains, locus YDL074C, strain BRE1, active compounds read low 1.02 | [10] 1.02 | [28] 1.01 | S. cerevisiae deletion strains, locus YDL185W, strain tfp1, active compounds read low 1.02 | S. cerevisiae deletion strains, locus YDL192W, strain arf1, active compounds read low 1.01 | S. cerevisiae deletion strains, locus YDR101C, strain arx1, active compounds read low 1.01 | S. cerevisiae deletion strains, locus YDR162C, strain NBP2, active compounds read low 1.02 | S. cerevisiae deletion strains, locus YDR318W, strain mcm21, active compounds read low 1.02 | S. cerevisiae deletion strains, locus YDR388W, active compounds read low 1.02 | S. cerevisiae deletion strains, locus YDR502C, strain sam2, active compounds read low 1.01 | [12] 1.01 | S. cerevisiae deletion strains, locus YER110C, active compounds read low 1.01 | S. cerevisiae deletion strains, locus YER155C, strain BEM2, active compounds read low 1 | S. cerevisiae deletion strains, locus YER167W, strain BCK2, active compounds read low 1.01 | S. cerevisiae deletion strains, locus YGL078C, strain dbp3, active compounds read low 1 | S. cerevisiae deletion strains, locus YGL086W, strain mad1, active compounds read low 1.01 | S. cerevisiae deletion strains, locus YGL248W, strain PDE1, active compounds read low 1.02 | [1] 1.01 | S. cerevisiae deletion strains, locus YGR135W, strain pre9, active compounds read low 1.02 | S. cerevisiae deletion strains, locus YGR252W, strain gcn5, active compounds read low 1 | [13] 1.02 | S. cerevisiae deletion strains, locus YHR079C, strain IRE1 (second series), active compounds read low 1.01 | S. cerevisiae deletion strains, locus YHR094C, strain hxt1, active compounds read low 1.01 | S. cerevisiae deletion strains, locus YHR129C, strain ARP1, active compounds read low 1.01 | S. cerevisiae deletion strains, locus YHR200W, strain rpn10, active compounds read low 1.02 | S. cerevisiae deletion strains, locus YIL066C, strain RNR3, active compounds read low 1.02 | S. cerevisiae deletion strains, locus YIL073C, strain SPO22, active compounds read low 1.02 | S. cerevisiae deletion strains, locus YIL125W, strain kgd1, active compounds read low 1.01 | S. cerevisiae deletion strains, locus YIR030C, strain dcg1, active compounds read low 1.02 | S. cerevisiae deletion strains, locus YJL095W, strain BCK1, active compounds read low 1.02 | S. cerevisiae deletion strains, locus YJL134W, strain LCB3, active compounds read low 1.01 | S. cerevisiae deletion strains, locus YJL168C, strain set2, active compounds read low 1 | S. cerevisiae deletion strains, locus YJL187C, strain SWE1 (second series), active compounds read low 1.02 | [15] 1.01 | S. cerevisiae deletion strains, locus YKL009W, strain mrt4, active compounds read low 0.968 | S. cerevisiae deletion strains, locus YKL068W, active compounds read low 1 | S. cerevisiae deletion strains, locus YKL085W, strain MDH1 (second series), active compounds read low 1 | S. cerevisiae deletion strains, locus YKL085W, strain MDH1, active compounds read low 1 | S. cerevisiae deletion strains, locus YKR001C, strain vps1, active compounds read low 1.02 | [18] 0.993 | S. cerevisiae deletion strains, locus YLR058C, strain SHM2, active compounds read low 1.02 | S. cerevisiae deletion strains, locus YLR102C, strain apc9, active compounds read low 1.01 | [21] 1.04 | S. cerevisiae deletion strains, locus YLR268W, strain sec22, active compounds read low 1.03 | S. cerevisiae deletion strains, locus YLR330W, strain CHS5, active compounds read low 1.01 | S. cerevisiae deletion strains, locus YLR342W, strain FKS1 (second series), active compounds read low 0.995 | S. cerevisiae deletion strains, locus YLR371W, strain rom2, active compounds read low 1.02 | S. cerevisiae deletion strains, locus YLR418C, strain cdc73, active compounds read low 1.05 | S. cerevisiae deletion strains, locus YML016C, strain PPZ1, active compounds read low 1.01 | S. cerevisiae deletion strains, locus YML032C, strain rad52, active compounds read low 1.02 | S. cerevisiae deletion strains, locus YML124C, strain tub3, active compounds read low 1.02 | S. cerevisiae deletion strains, locus YMR078C, strain ctf18, active compounds read low 1.02 | S. cerevisiae deletion strains, locus YMR223W, strain ubp8, active compounds read low 1.02 | [2] 0.975 | S. cerevisiae deletion strains, locus YNL067W, strain RPL9B, active compounds read low 1.02 | [3] 1.01 | S. cerevisiae deletion strains, locus YNL233W, strain BNI4, active compounds read low 1.02 | S. cerevisiae deletion strains, locus YNL250W, strain rad50, active compounds read low 1.02 | S. cerevisiae deletion strains, locus YNL271C, strain bni1, active compounds read low 1 | S. cerevisiae deletion strains, locus YNL298W, strain CLA4, active compounds read low 0.996 | S. cerevisiae deletion strains, locus YNL307C, strain MCK1, active compounds read low 1.02 | [4] 1.01 | S. cerevisiae deletion strains, locus YNR052C, strain pop2, active compounds read low 1.03 | S. cerevisiae deletion strains, locus YOL012C, strain htz1 0.786 | S. cerevisiae deletion strains, locus YOL147C, strain pex11, active compounds read low 1.01 | S. cerevisiae deletion strains, locus YOR061W, strain CKA2, active compounds read low 1.01 | S. cerevisiae deletion strains, locus YOR069W, strain VPS5, active compounds read low 1.02 | S. cerevisiae deletion strains, locus YOR136W, strain idh2, active compounds read low 1.01 | S. cerevisiae deletion strains, locus YOR144C, strain elg1, active compounds read low 1.01 | S. cerevisiae deletion strains, locus YOR184W, strain ser1, active compounds read low 1.02 | S. cerevisiae deletion strains, locus YOR316C, strain cot1, active compounds read low 1.02 | [5] 1.01 | [6] 1.01 | S. cerevisiae deletion strains, locus YPR119W, strain clb2, active compounds read low 1.01 | S. cerevisiae deletion strains, locus YPR141C, strain kar3, active compounds read low 1.01 | S. cerevisiae deletion strains, locus YPR163C, strain tif3, active compounds read low 1.02 | S. cerevisiae deletion strains, locus YPR167C, strain met16, active compounds read low 1.01 | S. cerevisiae deletion strains, strain wtn01, active compounds read low 1
